Only some compounds are listed: those with a hit (about 10% of all), similar ones and a draw of the others.
FLuc inh: Photinus pyralis luciferase inhibition; P08659; purified P. pyralis luciferase, luminescence, biochemical; Potency, µM (series often up to 115 µM), hits mostly inhibitors; actives 2.5% (n = 76,000); AID 1347043; further: nearly all actives have a fitted effect of over 65% in size
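Purified 10nM P. pyralis luciferase with 10uM D-luciferin and 10uM ATP in 50mM Tris acetate pH 7.5, 10mM Mg acetate, 0.01% Tween-20, 0.05% BSA. qHTS titration; luminescence read by CCD imager.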
NPR1 antag: human Npr1 receptor antagonism; HEK293 hNpr1 GloSensor cGMP, ANP-stimulated luminescence; Potency, µM (highest dose often 46.3 µM), for inactives: at the top dose activity change, negative = inhibition, most hits filed as inhibitors; actives 1.6% (n = 76,000); AID 1347048; calls by dose curve; further: nearly all actives have a fitted effect of over 60% in size
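HEK293 cells stably expressing human Npr1 and cGMP GloSensor pGS-40F, loaded 2 h with 2% GloSensor reagent, given compound 30 min at room temperature. Luminescence read before and 20 min after 0.1 nM hNppA.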
GPT2 inhibitor: blocks human glutamate pyruvate transaminase 2 | Q8TD30 | AID 1671188 | Recombinant GPT2, coupled pyruvate oxidase/HRP Amplex Red fluorescence | actives 0.25% (n = 100,000) | Potency, µM (series often up to 57.7 µM), without a hit: at the highest dose activity change, negative = inhibition, actives largely listed as inhibitors; further: nearly all actives have a fitted effect of over 60% in size
Target sequence (Q8TD30 whole entry, looked up): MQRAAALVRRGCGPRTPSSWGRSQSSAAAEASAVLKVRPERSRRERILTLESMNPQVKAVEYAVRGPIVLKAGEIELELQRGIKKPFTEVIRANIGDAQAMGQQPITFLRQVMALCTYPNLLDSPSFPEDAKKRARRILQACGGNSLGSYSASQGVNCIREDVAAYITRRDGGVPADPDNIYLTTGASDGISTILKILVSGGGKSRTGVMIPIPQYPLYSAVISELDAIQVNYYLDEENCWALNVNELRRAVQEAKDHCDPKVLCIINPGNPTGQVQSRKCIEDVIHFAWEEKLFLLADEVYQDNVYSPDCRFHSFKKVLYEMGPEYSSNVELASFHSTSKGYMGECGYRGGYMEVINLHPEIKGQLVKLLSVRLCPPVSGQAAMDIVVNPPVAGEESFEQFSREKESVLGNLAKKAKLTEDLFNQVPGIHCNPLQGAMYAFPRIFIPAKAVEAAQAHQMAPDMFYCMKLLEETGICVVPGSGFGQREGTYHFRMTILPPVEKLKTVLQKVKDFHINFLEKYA
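Fluorescence read-out: pyruvate from GPT2 turnover coupled to pyruvate oxidase, HRP and Amplex Red (0.2mM ThPP, 0.2U/mL PO and HRP, 50uM Amplex final). Substrates 250uM a-KG, 2mM L-alanine; enzyme 10ng/uL; 30 min RT.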
HEK cytotox: kills HEK 293 cells; HEK 293 viability, ATP luminescence (CellTiter-Glo), 48-72 h; Potency, µM (doses to about 115 µM), inactives show at the highest dose activity change, negative = cytotoxicity, actives largely listed as inhibitors; actives 6.6% (n = 94,000); further: nearly all actives have a fitted effect of over 60% in size
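qHTS cytotoxicity; HEK 293, 250 cells/well; compound pinned; 48 or 72 hr, 37 degree Celsius, 5% CO2, 95% humidity; CellTiter-Glo, 10 min RT; luminescence (ATP).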
3T3 cytotox: kills NIH 3T3 cells; NIH 3T3 viability, CellTiter-Glo ATP luminescence, 48-72 h; Potency, µM (titrated, usually from 96.7 µM), inactives show at the top dose activity change, negative = cytotoxicity, actives largely listed as inhibitors; actives 4.3% (n = 94,000); AID 1345082; further: nearly all actives have a fitted effect of over 55% in size
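ATP-dependent luminescence (CellTiter-Glo) served as the viability signal for NIH 3T3 cells treated with compound for 48 or 72 hr at 37 °C.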
An asterisk follows results filed as active; i = inactive; ? = inconclusive; / = no result shown; [ ] = another dose, or the depositor's remark. Unless noted, the call rests on the fitted dose curve; in most records, active means well fitted curve in the direction sought with a large enough effect; inconclusive means small, poorly fitted or top-dose-only effect, or another doubt; inactive means no such curve, though single readings can be large; an effect the other way counts as inactive or inconclusive. On the % scale 0 is the no-effect control and ±100 the full control effect; potency means the concentration at half of the fitted maximal effect.

SMILES	FLuc inh	NPR1 antag	GPT2 inhibitor	HEK cytotox	3T3 cytotox
O=C(c1ccc(Cl)cc1)N1CCOC(CN(C(=O)c2ccc(F)cc2)C2CCCC2)C1 (centres undefined)	i	-17%	i	45µM*	?
O=C(Nc1ccc(Cl)cc1)N1CCCC(C(=O)N2CCCC(c3nc4ncccc4[nH]3)C2)C1 (centres undefined)	/	/	-26%	?	22µM*
Cn1nc2n(c1=O)CCC(NC(=O)c1cc(C3CC3)[nH]n1)CC2 (centres undefined)	i	3%	i	2%	i
Cc1ccc(CN2CCC3(CC2)CC(=O)N(c2ccccc2)c2ccccc2O3)cc1	i	7%	i	32µM*	40µM*
CN(Cc1ccccc1C(F)(F)F)C(=O)Cc1cccc(Cl)c1	i	0%[70.6 µM]	i	79µM*	?
COc1ccccc1CNC(=O)[C@@H](C)C1CC[C@@]2(C)CC[C@H](NC(=O)c3cncnc3)[C@@H](C)[C@@H]2[C@H]1O (some centres undefined)	i	7%	-17%	-23%	-15%
COc1ccccc1-c1ccc2ncc(Nc3ccccc3)n2n1	i	-9%[70.6 µM]	i	?	?
CS(=O)(=O)c1ccc(CN2CCOC[C@H]2c2ncc(-c3ccc(Cl)cc3)[nH]2)cc1	i	-10%[70.6 µM]	i	-30%[172 µM]	?
COc1ccc(-c2nc(-c3c(C)noc3C)cc3cc(CO)oc23)cn1	i	2%[70.6 µM]	1%[88.5 µM]	?	?
Cc1nn2c(c1-c1ccccc1C(C)C)N(C(=O)Cc1ccc3c(c1)OCO3)CCC2	i	1%[70.6 µM]	-17%[88.5 µM]	?	40µM*
CCNC(=O)C1C(c2cccc(NC(=O)c3ccccc3)c2)OC(=O)N1Cc1ccccc1 (centres undefined)	?	4%	2%	?	-6%
O=C(c1ccoc1)N1CCCCCC1c1nnc(-c2ccccc2)o1 (centres undefined)	/	/	i	-26%	-18%
O=C([C@@H]1C[C@H](F)CN1S(=O)(=O)Cc1ccc(Cl)cc1)N1CCc2ccccc2C1	i	?	i	?	16µM*
COc1ccccc1-c1[nH]nc2ncc(-c3ccccc3F)nc12	i	-24%[70.6 µM]	0%[88.5 µM]	?	35µM*
CNC(=O)c1cc(-c2cnn(C)c2C)cc2c1OCCN2Cc1cccnc1	i	1%[70.6 µM]	2%[88.5 µM]	-4%[172 µM]	45µM*
CC(C)C[C@@H](C=O)NC(=O)[C@H](CC(C)C)NC(=O)[C@H](CC(C)C)NC(=O)OCc1ccccc1	/	/	3%	/	/
Cc1cccc(S(=O)(=O)Nc2cccn3nc(C4CCC4)nc23)c1	i	-2%	3%	?	45µM*
CC(C)c1ccc(C(=O)N2CCC(Oc3ccc(C(=O)N(C)C)cn3)CC2)cc1	i	-13%	i	?	-21%
Cn1ncc2c(C(=O)NCCCc3ccccc3)cc(-c3ccc([S+](C)(=O)[O-])cc3)nc21	/	/	-35%	50µM*	?
CC1CCCN(CCCNC(=O)c2cc3c(s2)CN(C2CCCC2)C3)C1 (centres undefined)	i	8%	i	9%	-3%
Clc1ccccc1C1(c2ccnc(C3CCCC3)n2)CCNCC1	i	-16%	-4%	?	32µM*
COc1ccc(-c2onc(C)c2C(=O)NCc2c(OC)cc(OC)cc2OC)cc1	i	-10%	5%	32µM*	?
CC(C)[C@H]1CN(C2CCOCC2)C[C@@H]1NC(=O)CCc1nncn1C	i	0%	-9%	i	2%
O=C(NC[C@H]1OC[C@@H](N(Cc2ccccc2)Cc2ccccc2)[C@@H]1O)Nc1ccccc1	i	-13%[70.6 µM]	-8%[88.5 µM]	79µM*	?
Cc1cc(=O)n(CC(=O)Nc2ccc(Br)cc2)c(N2CCC(C)CC2)n1	i	?	i	40µM*	?
SMILES	FLuc inh	NPR1 antag	GPT2 inhibitor	HEK cytotox	3T3 cytotox
Cc1cc2c(-c3cccc(CO)c3)nc(-c3c(C)noc3C)cc2[nH]1	i	-12%[70.6 µM]	4%[88.5 µM]	?	35µM*
Cc1ccc(-c2nnc3ccc(NCCc4ccccc4)nn23)nc1	i	-7%[70.6 µM]	-12%[88.5 µM]	56µM*	45µM*
O=C(Cn1ccn2nc(-c3ccc(F)cc3)c(CO)c2c1=O)Nc1cccc(Br)c1	i	-3%	-3%	45µM*	?
CNC(=O)c1cnc2c(c1)N(C(=O)Cc1ccc(C(C)C)cc1)CCC2	i	-15%[70.6 µM]	?	?	?
Cc1nc(C2CC(O)C2)cc(N2CCN(c3ccc(F)c(Cl)c3)CC2)n1 (centres undefined)	i	?	4%	18µM*	?
O=C(O)C[C@@H]1CCN(C(=O)c2ccccc2)C[C@@H]1CCN1C[C@@H]2C[C@H](C1)c1cccc(=O)n1C2	i	1%	0%	i	4%
COCCCNc1nccc(C2(c3ccccc3Cl)CCNCC2)n1	i	1%	i	?	-11%
COc1ccc2nc(C[C@@H]3C[C@@H](C(C)C)[C@H](CNC(=O)CCCC(=O)O)C=C3C)[nH]c2c1	i	-2%	-12%	0%	3%
Cc1nn(-c2ccccc2)c2c1C(C(C)C)N(C1CCCN(C(=O)C(C)(C)C)C1)C2=O (centres undefined)	/	/	/	?	-5%
COc1cccc(Cn2c(=O)c3ccnn3c3ccc(C(=O)NCCCN(C)C)cc32)c1	i	-2%	i	40µM*	35µM*
COc1ccc(CN2C[C@H](O)C[C@H]2c2nc(Cc3ccccc3)no2)cc1	?	-1%[70.6 µM]	i	?	-12%[174 µM]
COc1cc(F)ccc1-c1cc(C(=O)NCc2c(C)cc(C)[nH]c2=O)c2c(c1)N(C(C)C)CCO2	i	0%	?	45µM*	40µM*
COc1ccc(C2(C(=O)N3CCCN(c4cc(-c5ccc(C)c(C)c5)[nH]n4)CC3)CC2)cc1	i	?	?	25µM*	32µM*
CCC(C)C(=O)N1CCc2[nH]nc(C(=O)NCCCc3ccccc3)c2C1 (centres undefined)	i	0%	i	11µM*	?
Cc1nn(-c2ccccc2)c2c1C(C)N(CC1CN(C(=O)c3ccc(Cl)cc3)C1)C2=O (centres undefined)	/	/	/	?	35µM*
CO[C@@H]1COCC[C@H]1NC(=O)CCc1ccc(-c2ccc(Cl)cc2)[nH]1	i	-16%	i	?	?
CCCN1CCCCC12Cc1ccccc1CN(C(=O)c1c(C)noc1C)C2 (centres undefined)	/	/	i	?	32µM*
Cc1ccc(C)c(Cn2ccn3nc(-c4ccc(F)cc4)c(CO)c3c2=O)c1	i	?	i	35µM*	?
COc1ccc(-c2ccc3c(c2)C(=O)N2C[C@@H](NS(=O)(=O)c4ccc(F)cc4)C[C@H]2C(=O)N3)c(OC)c1	i	-22%	?	28µM*	?
COc1ccc2nc(NC(=O)Cn3nc4c(cc3=O)CCCC4)sc2c1	?	-2%	2%	-23%	-2%

High-throughput results: PubChem BioAssay, National Center for Advancing Translational Sciences (NCATS)
